± gives the standard deviation of the averaged measurements. About 5,400 targets were measured; listed, in parts, are those with the largest changes and a random draw of the rest.
Assays:
Assay in all cases: NP40-soluble protein abundance relative to vehicle (solubility fold change) (ratio); higher = more soluble protein in presence of GTP
[1] = molecular target: T1, ARHGAP1 (UniProt Q07960)
T1 sequence (whole entry): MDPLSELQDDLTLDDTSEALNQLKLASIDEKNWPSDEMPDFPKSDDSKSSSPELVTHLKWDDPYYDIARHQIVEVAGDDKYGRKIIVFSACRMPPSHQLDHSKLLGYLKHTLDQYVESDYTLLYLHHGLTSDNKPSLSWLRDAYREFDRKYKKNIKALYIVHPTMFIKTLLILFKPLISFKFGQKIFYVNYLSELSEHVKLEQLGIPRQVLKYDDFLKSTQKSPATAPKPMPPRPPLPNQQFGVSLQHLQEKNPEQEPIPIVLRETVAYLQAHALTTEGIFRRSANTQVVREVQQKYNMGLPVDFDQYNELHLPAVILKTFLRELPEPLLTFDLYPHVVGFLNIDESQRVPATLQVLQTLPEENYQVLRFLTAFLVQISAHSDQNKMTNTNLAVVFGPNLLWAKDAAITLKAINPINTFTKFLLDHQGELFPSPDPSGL
Procedure, shortened: (§1)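 In three independent experiments, Jurkat crude lysate made by Dounce homogenisation was treated for 10 min at room temperature and then 3 min at 37 °C with eight concentrations ranging from 0.1 to 10 mM. It was then solubilised with 0.8% NP40 plus benzonase for 60 min at 4 °C and ultracentrifuged. The supernatant was TMT-labelled for LC-MS/MS, and each value is the fold change against the detergent-processed vehicle for the same replicate, using vsn-normalised intensities.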

[2] = molecular target: T2, UniProt Q08170|A0A0D9SEM4
T2 sequence (whole entry): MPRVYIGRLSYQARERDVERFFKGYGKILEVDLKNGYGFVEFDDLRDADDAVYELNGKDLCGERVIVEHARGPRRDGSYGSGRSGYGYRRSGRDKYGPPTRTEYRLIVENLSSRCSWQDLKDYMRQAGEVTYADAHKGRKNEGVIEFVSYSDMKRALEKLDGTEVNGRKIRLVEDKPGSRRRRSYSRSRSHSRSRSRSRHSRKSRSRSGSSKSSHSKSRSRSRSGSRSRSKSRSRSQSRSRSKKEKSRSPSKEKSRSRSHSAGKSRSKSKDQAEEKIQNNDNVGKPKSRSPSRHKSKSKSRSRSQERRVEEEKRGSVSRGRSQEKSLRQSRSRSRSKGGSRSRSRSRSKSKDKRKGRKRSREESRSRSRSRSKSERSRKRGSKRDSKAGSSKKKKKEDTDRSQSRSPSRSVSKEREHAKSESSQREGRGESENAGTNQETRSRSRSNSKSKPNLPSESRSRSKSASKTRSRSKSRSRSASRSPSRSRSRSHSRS
Procedure, shortened: as §1

[3] = molecular target: T3, UniProt Q4ADV7|Q4ADV7-3|Q4ADV7-2
T3 sequence (whole entry): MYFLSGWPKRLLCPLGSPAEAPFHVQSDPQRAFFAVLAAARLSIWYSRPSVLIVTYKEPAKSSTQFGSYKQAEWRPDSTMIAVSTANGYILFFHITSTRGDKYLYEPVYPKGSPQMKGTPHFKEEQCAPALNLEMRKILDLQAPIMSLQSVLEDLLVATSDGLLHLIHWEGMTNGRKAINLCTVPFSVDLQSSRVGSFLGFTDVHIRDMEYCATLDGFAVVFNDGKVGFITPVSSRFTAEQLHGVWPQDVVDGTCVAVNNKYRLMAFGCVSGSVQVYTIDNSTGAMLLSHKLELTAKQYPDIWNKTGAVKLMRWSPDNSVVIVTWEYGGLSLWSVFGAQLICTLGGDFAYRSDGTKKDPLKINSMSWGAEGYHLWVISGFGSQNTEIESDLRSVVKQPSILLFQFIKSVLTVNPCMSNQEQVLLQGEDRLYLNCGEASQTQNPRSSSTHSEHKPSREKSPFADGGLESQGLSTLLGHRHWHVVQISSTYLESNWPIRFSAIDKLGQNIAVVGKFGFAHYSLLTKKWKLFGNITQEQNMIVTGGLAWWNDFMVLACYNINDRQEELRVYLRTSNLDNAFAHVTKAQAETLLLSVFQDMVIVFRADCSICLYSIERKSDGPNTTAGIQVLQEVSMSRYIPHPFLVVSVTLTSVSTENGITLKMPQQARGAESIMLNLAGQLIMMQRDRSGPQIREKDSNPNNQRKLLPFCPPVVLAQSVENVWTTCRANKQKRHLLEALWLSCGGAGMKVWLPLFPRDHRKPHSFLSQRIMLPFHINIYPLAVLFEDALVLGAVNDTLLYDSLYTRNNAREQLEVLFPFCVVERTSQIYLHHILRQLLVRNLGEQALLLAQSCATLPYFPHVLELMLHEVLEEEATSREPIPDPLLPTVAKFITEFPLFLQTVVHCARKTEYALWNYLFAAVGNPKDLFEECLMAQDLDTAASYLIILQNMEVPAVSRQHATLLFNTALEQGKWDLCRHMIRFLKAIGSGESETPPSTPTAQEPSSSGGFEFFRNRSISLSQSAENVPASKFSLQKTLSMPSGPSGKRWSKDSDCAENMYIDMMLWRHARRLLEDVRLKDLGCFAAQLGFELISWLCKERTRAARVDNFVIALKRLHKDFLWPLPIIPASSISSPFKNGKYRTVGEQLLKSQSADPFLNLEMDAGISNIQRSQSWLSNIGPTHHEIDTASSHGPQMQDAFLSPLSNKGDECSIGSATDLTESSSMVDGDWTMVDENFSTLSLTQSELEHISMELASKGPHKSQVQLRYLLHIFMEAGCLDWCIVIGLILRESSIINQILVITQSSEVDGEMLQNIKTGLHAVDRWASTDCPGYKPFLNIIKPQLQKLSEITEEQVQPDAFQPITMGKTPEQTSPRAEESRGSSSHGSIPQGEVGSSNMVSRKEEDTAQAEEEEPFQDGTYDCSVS
Procedure, shortened: as §1

[4] = molecular target: T4, UniProt Q68CQ4
T4 sequence (whole entry): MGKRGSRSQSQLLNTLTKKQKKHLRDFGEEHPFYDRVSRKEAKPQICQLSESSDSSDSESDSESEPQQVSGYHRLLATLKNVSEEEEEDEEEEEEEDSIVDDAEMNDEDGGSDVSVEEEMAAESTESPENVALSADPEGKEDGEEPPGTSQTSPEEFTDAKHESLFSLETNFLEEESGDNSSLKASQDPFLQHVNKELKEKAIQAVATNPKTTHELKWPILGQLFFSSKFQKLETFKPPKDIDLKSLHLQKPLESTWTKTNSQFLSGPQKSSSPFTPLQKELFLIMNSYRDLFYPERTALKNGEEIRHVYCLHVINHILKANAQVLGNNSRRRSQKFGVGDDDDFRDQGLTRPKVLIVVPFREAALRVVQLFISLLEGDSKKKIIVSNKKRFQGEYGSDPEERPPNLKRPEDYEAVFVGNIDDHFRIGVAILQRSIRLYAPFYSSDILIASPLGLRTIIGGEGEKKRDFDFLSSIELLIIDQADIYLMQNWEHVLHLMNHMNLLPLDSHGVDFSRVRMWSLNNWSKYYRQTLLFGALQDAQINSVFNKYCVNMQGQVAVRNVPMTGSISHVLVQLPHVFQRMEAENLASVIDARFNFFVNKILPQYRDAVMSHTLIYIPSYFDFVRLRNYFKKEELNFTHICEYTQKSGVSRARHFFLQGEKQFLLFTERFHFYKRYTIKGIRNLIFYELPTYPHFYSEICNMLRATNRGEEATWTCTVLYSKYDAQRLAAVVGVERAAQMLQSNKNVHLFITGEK
Procedure, shortened: as §1

[5] = molecular target: T5, UniProt Q6ULP2|Q6ULP2-2|Q6ULP2-4|Q6ULP2-5|Q6ULP2-3
T5 sequence (whole entry): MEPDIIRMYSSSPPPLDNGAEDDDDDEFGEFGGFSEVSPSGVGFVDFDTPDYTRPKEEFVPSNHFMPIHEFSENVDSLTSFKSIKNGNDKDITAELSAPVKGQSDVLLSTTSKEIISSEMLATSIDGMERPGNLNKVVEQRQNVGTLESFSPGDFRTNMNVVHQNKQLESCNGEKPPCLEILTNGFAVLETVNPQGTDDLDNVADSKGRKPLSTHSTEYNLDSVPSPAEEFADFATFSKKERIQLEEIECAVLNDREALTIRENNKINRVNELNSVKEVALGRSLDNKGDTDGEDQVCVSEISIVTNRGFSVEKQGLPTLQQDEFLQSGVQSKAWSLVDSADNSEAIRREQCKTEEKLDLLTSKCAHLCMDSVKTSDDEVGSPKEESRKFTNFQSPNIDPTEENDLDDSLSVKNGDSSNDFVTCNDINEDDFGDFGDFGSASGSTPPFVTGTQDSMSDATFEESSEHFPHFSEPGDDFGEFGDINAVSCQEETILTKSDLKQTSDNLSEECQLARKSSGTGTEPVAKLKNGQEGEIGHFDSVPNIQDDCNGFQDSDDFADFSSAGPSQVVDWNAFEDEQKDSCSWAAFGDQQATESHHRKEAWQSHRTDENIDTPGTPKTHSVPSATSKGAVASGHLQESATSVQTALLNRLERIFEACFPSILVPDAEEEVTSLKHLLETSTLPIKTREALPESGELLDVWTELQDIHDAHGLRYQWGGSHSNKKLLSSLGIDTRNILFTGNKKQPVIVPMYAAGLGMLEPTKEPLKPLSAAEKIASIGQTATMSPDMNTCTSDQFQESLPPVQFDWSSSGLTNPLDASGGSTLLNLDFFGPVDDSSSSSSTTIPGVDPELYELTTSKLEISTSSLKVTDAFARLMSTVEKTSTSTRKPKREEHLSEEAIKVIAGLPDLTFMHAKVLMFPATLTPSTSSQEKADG
Procedure, shortened: as §1

Nc1nc2c(ncn2[C@@H]2O[C@H](COP(=O)(O)OP(=O)(O)OP(=O)(O)O)[C@@H](O)[C@H]2O)c(=O)[nH]1 [guanosine triphosphate]
NP40-soluble protein abundance ([1]; concentration: 0.1mM): 0.963 ± 0.015 | NP40-soluble protein abundance ([1]; concentration: 0.5mM): 0.961 ± 0.012 | NP40-soluble protein abundance ([1]; concentration: 1mM): 0.952 ± 0.011 | NP40-soluble protein abundance ([1]; concentration: 2mM): 0.93 ± 0.045 | NP40-soluble protein abundance ([1]; concentration: 4mM): 0.942 ± 0.042 | NP40-soluble protein abundance ([1]; concentration: 6mM): 0.911 ± 0.037 | NP40-soluble protein abundance ([1]; concentration: 8mM): 0.867 ± 0.06 | NP40-soluble protein abundance ([1]; concentration: 10mM): 0.908 ± 0.064 | NP40-soluble protein abundance ([2]; concentration: 0.1mM): 0.928 ± 0.042 | NP40-soluble protein abundance ([2]; concentration: 0.5mM): 1.23 ± 0.055 | NP40-soluble protein abundance ([2]; concentration: 1mM): 1.27 ± 0.028 | NP40-soluble protein abundance ([2]; concentration: 2mM): 1.15 ± 0.052 | NP40-soluble protein abundance ([2]; concentration: 4mM): 0.94 ± 0.034 | NP40-soluble protein abundance ([2]; concentration: 6mM): 1.09 ± 0.042 | NP40-soluble protein abundance ([2]; concentration: 8mM): 1.2 ± 0.053 | NP40-soluble protein abundance ([2]; concentration: 10mM): 1.08 ± 0.035 | NP40-soluble protein abundance ([3]; concentration: 0.1mM): 1.09 ± 0.11 | NP40-soluble protein abundance ([3]; concentration: 0.5mM): 1.13 ± 0.091 | NP40-soluble protein abundance ([3]; concentration: 1mM): 1.02 ± 0.04 | NP40-soluble protein abundance ([3]; concentration: 2mM): 1.07 ± 0.077 | NP40-soluble protein abundance ([3]; concentration: 4mM): 1.12 ± 0.18 | NP40-soluble protein abundance ([3]; concentration: 6mM): 0.946 ± 0.025 | NP40-soluble protein abundance ([3]; concentration: 8mM): 0.92397 ± 0.00016 | NP40-soluble protein abundance ([3]; concentration: 10mM): 0.963 ± 0.19 | NP40-soluble protein abundance ([4]; concentration: 0.1mM): 1.02 ± 0.068 | NP40-soluble protein abundance ([4]; concentration: 0.5mM): 1.02 ± 0.051 | NP40-soluble protein abundance ([4]; concentration: 1mM): 1.01 ± 0.048 | NP40-soluble protein abundance ([4]; concentration: 2mM): 0.992 ± 0.04 | NP40-soluble protein abundance ([4]; concentration: 4mM): 0.999 ± 0.026 | NP40-soluble protein abundance ([4]; concentration: 6mM): 0.994 ± 0.042 | NP40-soluble protein abundance ([4]; concentration: 8mM): 1.02 ± 0.046 | NP40-soluble protein abundance ([4]; concentration: 10mM): 1.03 ± 0.048 | NP40-soluble protein abundance ([5]; concentration: 0.1mM): 1.01 ± 0.098 | NP40-soluble protein abundance ([5]; concentration: 0.5mM): 1.02 ± 0.066 | NP40-soluble protein abundance ([5]; concentration: 1mM): 0.979 ± 0.064 | NP40-soluble protein abundance ([5]; concentration: 2mM): 1 ± 0.044 | NP40-soluble protein abundance ([5]; concentration: 4mM): 1.06 ± 0.041 | NP40-soluble protein abundance ([5]; concentration: 6mM): 1 ± 0.023 | NP40-soluble protein abundance ([5]; concentration: 8mM): 1.03 ± 0.033 | NP40-soluble protein abundance ([5]; concentration: 10mM): 1.02 ± 0.042

From the supplement of paper PMC6411743
